Experiment [1] in a line: inhibitors of TNFa-induced NFkB p65 translocation, primary screen, imaging, HUVEC, MLSMR starter and 10KST1 sets (AID 438;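 active means inhibition above 20% together with a positive visual image hit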;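 further: compound added about 3h40 before a 20 min TNFalpha stimulation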;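 on inhibition: signal is the nuclear over cytoplasmic p65 intensity ratio per well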). The note with it: HUVEC TNFa-induced p65 nuclear translocation; cell count: measured here: nuclei count (cytotoxicity indicator), at 2.08 µM; inhibition: at 2 µM, stronger effect = higher value, 0% TNFa-plus-vehicle, 100% no-TNFa wells.
Experiment [2] is described as follows: reduction of polyQ htt aggregates in cells – imaging, exon1htt(103Q)mCFP cells, high-content imaging, primary screen (AID 483;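 active means visual image review flags a hit and inhibition of aggregation exceeds 20%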;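 further: compound exposure lasted 3 days before fixation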;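 on nuclei count: percent of the per-plate median nuclei count of sample wells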). The note with it: exon1htt(103Q)mCFP cell line, aggregate imaging, at 2 µM; inhibition of aggregation: stronger effect = higher value; nuclei count: measured here: cell count, toxicity.
Experiment [3] is described as follows: endothelial E-selectin expression blockers – imaging, HUVEC, immunofluorescence, MLSMR starter and 10KST1 sets, primary screen (AID 487;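 active means visually confirmed hit in the image check and inhibition above 20%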;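 on inhibition: signal is fraction of cell area covered by stained E-selectin grains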;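 on nuclei count: 100% = median nuclei count of all wells on the same plate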). The note with it: HUVEC TNFalpha-induced E-selectin immunofluorescence imaging, at 2 µM; inhibition: stronger effect = higher value; nuclei count: measured here: cell number, toxicity.
The nature of experiment [4]: Primary imaging screen for DUSP6 inhibitors that restore phospho-Erk in transfected HeLa cells, chemical complementation (AID 609;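 active means compounds giving at least 50% inhibition in the cell-based MKP-3 phosphatase rescue imaging test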;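 on inhibition: phospho-Erk level distribution per well compared with pooled transfected vehicle control wells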). The note with it: HeLa MKP-3 transfected, phospho-Erk imaging KS statistic, at 10 µM, cells stimulated with TPA for 15 min.
Experiment [5] addresses Dual specificity protein phosphatase 6 (Homo sapiens) (UniProt Q16828). The experiment is described as above. The note with it: HeLa MKP-3 transfected, phospho-Erk imaging KS statistic; at 10 µM; stronger effect = higher value; cells stimulated with TPA for 15 min.
Experiment [6] concerns the target Voltage-gated potassium channel subunit beta-2 (Rattus norvegicus) (UniProt P62483). Put plainly: inhibitors of rat Kvbeta2 reductase activity – biochemical, NADPH fluorescence, primary screen (AID 622;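 active means fluorescence slope higher than the sample average by over 3 SD, cut at about -0.22 in these data, passing the limit was not always enough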;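 further: slope of raw intensity against log time taken from 70 to 1610 s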). The note with it: recombinant KvBeta, 4-cyanobenzaldehyde reduction, at 10 µM, stronger effect = higher value.
The target is the same in experiment [7]. Put plainly: enhancers of rat Kvbeta2 NADPH turnover – biochemical, NADPH fluorescence, primary screen (AID 623;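 active means NADPH fluorescence slope more negative than the mean of all samples by about 3 SD, 99.7% confidence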;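 further: fluorescence intensity change per second fitted from 20 to 320 s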). The note with it: Recombinant KvBeta, NADPH fluorescence decrease slope, 10 min; at 10 µM; stronger effect = lower value.
In experiment [8] the target is Muscarinic acetylcholine receptor M4 (Homo sapiens) (UniProt P08173). Nature of the experiment: M4-linked GIRK flux change, two-sided – cell-based, HEK293 M4/GIRK, thallium flux, BTC-AM, M4 allosteric agonist project, primary screen (AID 625;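 active means fluorescence slope after compound addition differing from the mean of all tested samples at 99.7% confidence, mostly higher but some lower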;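 further: thallium influx through GIRK channels coupled to M4 in HEK293 cells with BTC-AM dye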). The note with it: at 10 µM, actives lie on both sides.
Experiment [9] in a line: inhibitors of larval lipid processing in zebrafish, primary screen, whole organism, PED6 fluorescence, gall bladder and intestine (AID 686;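 active means a full or partial loss of lipid-probe fluorescence in the fish gall bladder, intestine or both, judged by eye; inactive means no fluorescence loss, or compound toxic to the fish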;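 further: larvae 5 to 7 days old with five fish per well; signal comes from phospholipase A2 cleavage of quenched PED6 carried via bile; overnight exposure to compound and PED6 before scoring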). The note with it: Zebrafish larvae PED6 lipid processing, fluorescence scoring; screened at 20 µM (by protocol).
Experiment [10] is described as follows: loss of swimming-algae plug formation – whole organism, Chlamydomonas reinhardtii, WT vs cilia-less mutant, absorbance, 96-well, primary screen (AID 463189).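 Further: 0% = wild type cc124 cells in DMSO and 100% = ciliumless bld1 mutant cells.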 The note with it: Chlamydomonas reinhardtii gravitaxis, OD600 absorbance, 2 days; at 10 µM; stronger effect = higher value.
Experiment [11] is described as follows: blockers of RIG-like receptor reporter activation – cell-based, Sendai virus stimulus, luciferase, 10K MLSCN set, TLR/RLR signaling modifier project, primary screen (AID 602276;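 active means inhibition at or above 50% at 10 µM; inactive means inhibition below 50%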;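 further: firefly luciferase from ISG56 promoter only with Renilla not read in this screen; 0% = Sendai virus plus DMSO and 100% = medium plus DMSO without virus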). The note with it: HEK293 RL24 IRF3 luciferase reporter, at 10 µM, stronger effect = higher value.
A short description of experiment [12]: TLR3 IRF3 reporter activation blockers – cell-based, poly I:C stimulus, luciferase, 10K MLSCN set, primary screen (AID 602277;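 active means inhibition of the reporter signal at or above 50%; inactive means inhibition below 50%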). The note with it: HEK293-TLR3 RL24 IRF3 luciferase reporter, at 10 µM, stronger effect = higher value. (Reporter assays use an easily measured gene product as a stand-in for the process of interest.)
The mark [13] stands for this setting: measured here: cell density z-score.
[14] abbreviates: measured here: nuclear c-Myc green intensity z-score.
[15] abbreviates: measured here: nuclear pErk red intensity z-score, stronger effect = higher value.

By inhibition is commonly meant the relative decrease from the control value, in per cent.

The source made the active and inactive calls.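 How the source made its calls, unless noted: active means inhibition at or above 50% relative to wild type and mutant plate controls; inactive means inhibition below 50%.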

Voltage-gated potassium channel subunit beta-2 (Rattus norvegicus), sequence (P62483 whole entry, looked up): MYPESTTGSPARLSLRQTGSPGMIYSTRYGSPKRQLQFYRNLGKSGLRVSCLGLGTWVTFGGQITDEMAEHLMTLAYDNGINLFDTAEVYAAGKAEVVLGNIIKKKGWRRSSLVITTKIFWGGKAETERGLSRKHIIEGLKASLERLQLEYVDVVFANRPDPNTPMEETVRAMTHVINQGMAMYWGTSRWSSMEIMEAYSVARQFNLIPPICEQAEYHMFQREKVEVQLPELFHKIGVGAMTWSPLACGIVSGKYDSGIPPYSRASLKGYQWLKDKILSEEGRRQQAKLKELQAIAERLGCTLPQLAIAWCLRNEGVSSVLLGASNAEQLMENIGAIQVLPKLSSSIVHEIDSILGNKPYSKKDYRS
Dual specificity protein phosphatase 6 (Homo sapiens), sequence (Q16828 whole entry, looked up): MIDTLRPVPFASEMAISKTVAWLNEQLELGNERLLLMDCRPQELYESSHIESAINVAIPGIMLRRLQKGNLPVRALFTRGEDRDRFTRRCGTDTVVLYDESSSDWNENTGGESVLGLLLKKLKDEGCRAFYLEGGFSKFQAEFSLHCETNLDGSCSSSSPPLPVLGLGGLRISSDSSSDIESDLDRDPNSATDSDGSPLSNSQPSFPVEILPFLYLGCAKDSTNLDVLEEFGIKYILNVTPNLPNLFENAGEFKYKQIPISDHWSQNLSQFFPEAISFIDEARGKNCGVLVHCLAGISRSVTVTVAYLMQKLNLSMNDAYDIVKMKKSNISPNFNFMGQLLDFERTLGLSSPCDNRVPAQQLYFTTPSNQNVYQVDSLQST
Muscarinic acetylcholine receptor M4 (Homo sapiens), sequence (P08173 whole entry, looked up): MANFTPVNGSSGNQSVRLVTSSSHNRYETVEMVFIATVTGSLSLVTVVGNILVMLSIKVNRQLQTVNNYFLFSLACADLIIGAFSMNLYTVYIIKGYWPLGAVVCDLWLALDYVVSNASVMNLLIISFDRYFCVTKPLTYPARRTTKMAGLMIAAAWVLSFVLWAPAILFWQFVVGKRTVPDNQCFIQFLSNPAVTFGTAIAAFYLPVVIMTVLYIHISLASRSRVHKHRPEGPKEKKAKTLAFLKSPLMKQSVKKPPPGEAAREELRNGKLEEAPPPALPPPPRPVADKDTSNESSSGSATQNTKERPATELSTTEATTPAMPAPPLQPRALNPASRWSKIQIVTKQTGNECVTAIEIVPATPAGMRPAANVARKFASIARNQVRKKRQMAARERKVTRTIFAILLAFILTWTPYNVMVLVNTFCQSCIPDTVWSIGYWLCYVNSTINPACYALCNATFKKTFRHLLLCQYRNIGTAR

With `COc1ccc(CCn2c(=N)c(C#N)cc3c(=O)n4ccccc4nc32)cc1`, the cell count in [1] is 529. The inhibition in experiment [1] is 1.4% (inactive); in [3], -65.9% (inactive); in experiment [5], 24.3% (inactive); in [10], 32.6% (inactive); in [11] it was 13.2% (inactive); in experiment [12], 2.91% (inactive). In [2], the inhibition of aggregation is -0.9% (inactive). Moreover, the nuclei count in experiment [2] came out at 100%; in experiment [3] it was 105%. For the same compound, the z-score is 1.77 in experiment [4] (setting [13]), -0.331 in experiment [4] (setting [14]) and -0.629 in experiment [4] (setting [15]). Further, the results for the fluorescence slope in experiment [6] and in experiment [8] were -0.447 (inactive) and 0.00759 (inactive), respectively. Besides, in experiment [7], the NADPH fluorescence slope was -1.4e-05 (inactive). In experiment [9], the compound was classed as inactive.

With `O=C(Nc1ccccn1)NC(C(F)(F)F)C(F)(F)F`, the cell count in experiment [1] was 669. Also, the inhibition is -2.9% (inactive) in experiment [1]; -56% (inactive) in experiment [3]; 9.91% (inactive) in [5]; 12.6% (inactive) in experiment [10]; 0.13% (inactive) in experiment [11]; 5.13% (inactive) in experiment [12]. In experiment [2], the inhibition of aggregation was -15.1% (inactive). The nuclei count stood at 118% in experiment [2] and 139% in [3]. The z-score in [4] (setting [13]) was 0.555; in experiment [4] (setting [14]) it was 0.584; in [4] (setting [15]) it was 0.451. The fluorescence slope in experiment [6] was -0.472 (inactive); in experiment [8] it was 0.00603 (inactive). Further, the NADPH fluorescence slope in experiment [7] is -0.000163 (inactive). The compound was called inactive in [9].

Regarding `Cc1c(O)c(CN2CCCC(C)C2)cc2c3c(c(=O)oc12)CCC3` (stereo not drawn), the cell count in experiment [1] turned out to be 695. In addition, the inhibition in experiment [1] was -6.3% (inactive); in experiment [3], 30.2% (inactive); in experiment [5], -8.95% (inactive); in [10], 0.622% (inactive); in experiment [11] it was 13.6% (inactive); in experiment [12], 16% (inactive). Besides, the inhibition of aggregation in experiment [2] is -0.7% (inactive). Moreover, the values for the nuclei count in experiment [2] and in experiment [3] were 102% and 136%, respectively. The z-score in experiment [4] (setting [13]) is -0.479; in [4] (setting [14]), 2; in experiment [4] (setting [15]) it was 1.18. For the same compound, the fluorescence slope in experiment [6] was -0.0135 (inactive); in experiment [8], 0.00443 (inactive). The NADPH fluorescence slope in experiment [7] was 8.2e-07 (inactive). Moreover, the result in experiment [9] was inactive.

`Nc1nc(NC(=O)c2cccs2)nn1-c1ccccc1`: in [1], the cell count came to 647. In addition, the inhibition is -6.2% (inactive) in experiment [1]; 28.5% (inactive) in experiment [3]; 14.4% (inactive) in experiment [5]; -2.85% (inactive) in experiment [10]; -31.7% (inactive) in [11]; -72.3% (inactive) in [12]. Further, the inhibition of aggregation in experiment [2] was 2.6% (inactive). Further, the figures for the nuclei count in [2] and in experiment [3] were 104% and 140%, respectively. Further, the z-score in [4] (setting [13]) was -2.6; in experiment [4] (setting [14]), 0.834; in [4] (setting [15]), 1.83. Moreover, the fluorescence slope was -0.486 (inactive) in experiment [6] and 0.00702 (inactive) in experiment [8]. In experiment [7], the NADPH fluorescence slope is -6.6e-05 (inactive). Also, in experiment [9], the call was inactive.

As for `COc1ccc2c(c1)[nH]c1c(=O)n(CC3CCCO3)cnc12` (stereo not drawn), in experiment [1], the cell count was determined as 702. The inhibition in experiment [1] was -0.4% (inactive); in experiment [3], -39.2% (inactive); in experiment [5], -2.91% (inactive); in experiment [10], 0.053% (inactive); in experiment [11], -17.6% (inactive); in experiment [12] it was -27.5% (inactive). Further, the inhibition of aggregation in [2] was 5.9% (inactive). Further, the results for the nuclei count in experiment [2] and in experiment [3] were 73.4% and 133%, respectively. The results for the z-score in experiment [4] (setting [13]), in [4] (setting [14]) and in [4] (setting [15]) were 1.51, -0.546 and -1.36, respectively. Moreover, the fluorescence slope in [6] was -0.423 (inactive); in experiment [8], 0.00561 (inactive). In [7], the NADPH fluorescence slope is -4.3e-05 (inactive). Moreover, the call in experiment [9] was inactive.

Regarding `O=C(NCCN1CCCCC1)c1ccc(=O)oc1`, in experiment [1], the cell count stood at 586. Further, the inhibition was -3% (inactive) in experiment [1]; -0.3% (inactive) in [3]; 4.37% (inactive) in [5]; -5.06% (inactive) in experiment [10]; 3.93% (inactive) in experiment [11]; 3.77% (inactive) in experiment [12]. In addition, the inhibition of aggregation in experiment [2] was -8.2% (inactive). Besides, the nuclei count in experiment [2] is 90.9%; in experiment [3] it was 130%. Further, the z-score in [4] (setting [13]) is 0.13; in [4] (setting [14]), 0.819; in experiment [4] (setting [15]), -0.401. Besides, the fluorescence slope in experiment [6] is -0.482 (inactive); in experiment [8], 0.00918 (inactive). In experiment [7], the NADPH fluorescence slope is -5.1e-05 (inactive). Besides, the compound was classed as inactive in [9].

`Cc1nn(-c2ccccc2)c2c1C(=O)NC(=O)C(C)(C)C2`: the cell count in [1] was determined as 526. The inhibition in experiment [1] is 2.2% (inactive); in experiment [3], -24.8% (inactive); in experiment [5], -5.81% (inactive); in [10], -12.8% (inactive); in [11], 14.6% (inactive); in [12], 18.9% (inactive). Also, the inhibition of aggregation in experiment [2] was 9.8% (inactive). Further, the nuclei count in [2] worked out at 105%; in [3], 120%. In addition, the z-score in experiment [4] (setting [13]) was 0.866; in experiment [4] (setting [14]), 1.24; in experiment [4] (setting [15]), 0.796. Moreover, the fluorescence slope in experiment [6] is -0.52 (inactive); in experiment [8], 0.00545 (inactive). In addition, in experiment [7], the NADPH fluorescence slope was 4.3e-05 (inactive). Further, the outcome in experiment [9] was inactive.

In the case of `COCc1cc(=O)[nH]c(Nc2nc3ccccc3o2)n1`, in [1], the cell count amounted to 597. Also, the inhibition in experiment [1] was -4.5% (inactive); in experiment [3] it was -16% (inactive); in experiment [5], -2.09% (inactive); in [10], 4.61% (inactive); in [11] it was -29.5% (inactive); in experiment [12], -80.2% (inactive). Further, the inhibition of aggregation in experiment [2] is 5.2% (inactive). Further, the nuclei count was 87.4% in [2] and 95.2% in experiment [3]. In addition, the z-score in experiment [4] (setting [13]) was 0.0739; in [4] (setting [14]), -1.45; in experiment [4] (setting [15]), -0.93. Also, the fluorescence slope in [6] is -0.469 (inactive); in [8] it was 0.00519 (inactive). For the same compound, in experiment [7], the NADPH fluorescence slope is -5.1e-05 (inactive). In addition, the compound was classed as inactive in experiment [9].

Turning to `Cc1ccc2[nH]c3c(N4CCOCC4)ncnc3c2c1`, the cell count in [1] is 599. Also, the inhibition in experiment [1] is -3.9% (inactive); in [3], -12.3% (inactive); in experiment [5], -1.98% (inactive); in experiment [10], -1.47% (inactive); in experiment [11] it was -15.5% (inactive); in experiment [12], -85.9% (inactive). Also, the inhibition of aggregation in [2] is 18.9% (inactive). In addition, the nuclei count is 82.9% in experiment [2] and 152% in experiment [3]. Further, the z-score in experiment [4] (setting [13]) was -1.33; in experiment [4] (setting [14]) it was 0.984; in experiment [4] (setting [15]), 0.577. In addition, the fluorescence slope is -0.16 (inactive) in [6] and 0.00605 (inactive) in [8]. In addition, the NADPH fluorescence slope in experiment [7] is -2.2e-05 (inactive). The result in [9] was inactive.

(Values after PubChem BioAssay.)
